# High-throughput results deposited in PubChem by Broad Institute.
# Sampled rows, rich in hits. Any-hit rate of the full collection: about 2.7%.
# PGC1a acetyl inh – lowers PGC1a acetylation signal in U2OS cells | AlphaScreen anti-acetyl-lysine; with virally co-expressed GCN5 acetyltransferase | inhibition, % at 15.6 µM | actives 0.17% (n = 350,000) | AID 651687;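 active = every replicate shows inhibition of at least 40%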;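 note: 0% = neutral control wells and 100% = positive control wells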
# CFTR F508del cor – CFTR F508del correction in bronchial cells; activity (quench increase), % at 7.58 µM; CFBE cells, YFP halide quenching; stimulated with forskolin plus potentiator P3; % fluorescence drop versus neutral controls; actives 0.36% (n = 350,000);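 active = mean added fluorescence quench of at least 8% versus neutral control, with both replicates also reaching 8%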;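 note: cells transiently co-express mutant CFTR-F508del with the halide-sensitive YFP; corrector assay measuring rescue of mutant channel to the surface after 24 h compound exposure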
# EWS-Fli block – inhibitors of EWS/Fli oncoprotein transcriptional activity. A673 NR0B1-luciferase reporter, viability-normalised. inhibition, % at 12.6 µM. actives 0.67% (n = 350,000);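 active = mean inhibition of at least 50% after viability correction, with every replicate also passing that limit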;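 note: firefly luciferase signal divided by Alamar Blue viability fluorescence both relative to DMSO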
# GSIS activator – GLuc luminescence reporter in INS-1E cells, primary screen for activators of glucose-dependent secretion of insulin; INS-1E GLuc reporter insulin secretion, 2-3 h; activation, % at 16.6 µM; actives 0.61% (n = 370,000); AID 743287;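 active = lowest replicate activation of at least 40%, so every replicate reaches that level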;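 note: 0% = median of neutral control wells and 100% = median of IBMX positive control wells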
# HIV Env fusion – HIV envelope-mediated fusion inhibition | HeLa-JRFL Env/CEM21 cell fusion, luciferase | AID 651610 | actives 1.1% (n = 360,000) | inhibition, % at 12.3 µM;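 active = mean replicate inhibition score of at least 50 and every replicate individually at or above 50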;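 note: 0% = plate neutral controls and 100% = maraviroc near 300 nM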
# PAX8 inh HTS – lowers PAX8-driven luciferase in RMG-I cells | RMG-I TPO-luciferase reporter, SteadyGlo, 24 h | inhibition, % at 12.6 µM | actives 1.2% (n = 360,000);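 active = mean replicate inhibition at least 60% with every replicate also reaching 60%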;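 note: luciferase light reporting Pax8 driven TPO promoter activity; plate controls were median of neutral control wells for no effect and mitoxantrone controls for full effect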
# Starred values were filed as active, the others as inactive; . = not tested or not shown; [ ] = dose if it differs, or a comment.
SMILES,PGC1a acetyl inh,CFTR F508del cor,EWS-Fli block,GSIS activator,HIV Env fusion,PAX8 inh HTS
CCOC(=O)CSC1=C(C#N)C(c2ccc(C)o2)CC(=O)N1 (stereo unspecified),-12,6,48,29,-195,65*
CO[C@H]1CN(C)C(=O)c2ccc(NS(=O)(=O)c3ccccc3)cc2OC[C@@H](C)N(C(=O)NC(C)C)C[C@H]1C,-1,-2,0,0,.,.
CN(C)CCCNC(=O)[C@H]1[C@H](CO)[C@H]2Cn3c(ccc(C4=CCCC4)c3=O)[C@H]2N1CCC(F)(F)F,.,.,-15,-1,57*[16.7 µM],.
COc1cccc(NC(=O)C[C@H]2CC[C@H]3[C@H](COc4ccc(NC(=O)C5CCCCC5)cc4C(=O)N3C)O2)c1,-15,2,-1,-8,25[16.7 µM],-2
CCCOc1ccc(-c2cc3onc(-c4ccccc4)c3c(=O)n2C)cc1,.,-1,62*,-6,-2,-19
CC(C)c1ccc(S(=O)(=O)N2CCC(C(=O)NCc3ccco3)CC2)cc1,3,-1,4,-1,56*,.
COc1ccc(-c2ccc3c(c2)[C@@H]2[C@@H](CCN2S(=O)(=O)c2ccc(OC)cc2)[C@H](CO)N3C)cc1,-15,-2,-1,4,.,21
CO[C@H](CN(C)Cc1cc(F)ccc1F)[C@@H](C)CN([C@H](C)CO)S(=O)(=O)c1ccc(C)cc1,-16,0,11,-11,.,.
CCOc1ccc2nc(NCCNC(=O)Nc3cccc(C)c3)c(C#N)cc2c1,3,.,.,320*,7,18
CN(C)C(=O)C[C@H]1C[C@@H]2c3cc(NS(=O)(=O)c4ccc(F)cc4)ccc3O[C@@H]2[C@@H](CO)O1,-4,-2,4,5,90*[16.7 µM],-4
Cc1ccc(-c2cc(NC=O)c3ncc(-c4cnn(C)c4)n3c2)cc1,-3,.,56*,.,3,35
COc1ccc(S(=O)(=O)Nc2ccc3c(c2)CC(=O)N([C@H](C)CO)C[C@H](C)[C@H](CN(C)S(=O)(=O)c2cccs2)O3)cc1,1,2,8,-12,62*[16.7 µM],-12
COC(=O)[C@]1(Cc2ccccc2)N[C@H](CN(C)S(=O)(=O)c2ccc(-c3ccccc3)cc2)[C@@H]2C(=O)N(Cc3ccccc3)C(=O)[C@@H]21,7,2,-7,11,59*,-8
CCOC(=O)c1sc2nc(-c3ccco3)c3c(c2c1N)CC(C)(C)OC3,-1,.,.,.,-19,.
COc1ccc(S(=O)(=O)N[C@@H]2CC[C@@H](CCNC(=O)c3ccccc3F)O[C@@H]2CO)cc1,-4,-2,-3,-7,13[16.7 µM],-13
CN1CCN(C(=O)C[C@@H]2C=C[C@H](NC(=O)Nc3ccccc3F)[C@H](CO)O2)CC1,35,-1,-5,14,8[16.7 µM],-7
CC1C2CCC(C2)C1OC(=O)c1ccccc1C(=O)O (stereo unspecified),.,9.4*,-4,.,11,-3
C[C@@H]1CN([C@@H](C)CO)C(=O)c2cccc(NC(=O)Nc3ccc(C(F)(F)F)cc3)c2O[C@@H]1CN(C)S(=O)(=O)c1ccc(Cl)cc1,2,1,-5,19,.,.
O=C(COC(=O)c1cccnc1Cl)Nc1cc(S(=O)(=O)N2CCCCCC2)ccc1Cl,.,-1,3,42*,19,16
O=C(CCl)Nc1ccc(Oc2cnc3ccccc3n2)cc1,.,.,.,.,55*,.
O=C(Cc1ccccc1)N1CC[C@H]2[C@H](CO)Nc3ccc(C4=CCCCC4)cc3[C@H]21,5,0,-3,7,18[16.7 µM],82*
C[C@@H]1CN([C@H](C)CO)C(=O)c2cc(NC(=O)Cc3ccccc3)ccc2O[C@@H](C)CCCCO[C@@H]1CN(C)Cc1ccc(C(F)(F)F)cc1,1,1,-3,-11,65*[16.7 µM],87*
CO[C@H]1CN(C)C(=O)c2ccc(NC(C)=O)cc2OC[C@H](C)N(C(=O)C2CCC2)C[C@H]1C,3,0,-2,-8,2[16.7 µM],-3
CN1C(=O)c2cc(NC(=O)Nc3cccc(Cl)c3)ccc2OC[C@H]2O[C@@H](CC(=O)NCCc3ccncc3)CC[C@@H]21,-4,-2,-6,-24,.,-3
O=C(C[C@@H]1C[C@@H]2c3cc(NC(=O)C4CCOCC4)ccc3O[C@@H]2[C@H](CO)O1)NC1CCCC1,1,-3,3,5,-10[16.7 µM],-2
SMILES,PGC1a acetyl inh,CFTR F508del cor,EWS-Fli block,GSIS activator,HIV Env fusion,PAX8 inh HTS
O=C(C1CCC(CNS(=O)(=O)c2cccs2)CC1)N1CCN(c2ccc(Cl)cc2)CC1 (stereo unspecified),20,1,.,5,18,68*
C[C@@H]1CN([C@@H](C)CO)C(=O)Cc2cc(NC(=O)Cc3ccccc3)ccc2O[C@H]1CN(C)Cc1ccc(C(F)(F)F)cc1,-9,2,.,-41,15[16.7 µM],70*
CSc1nnc(NC(=O)c2nc(S(=O)(=O)Cc3ccccc3F)ncc2Cl)s1,.,3,28,4,-187,1
C[C@@H]1CCCCO[C@H](CN(C)C(=O)Nc2ccc3c(c2)OCO3)[C@H](C)CN([C@H](C)CO)C(=O)c2cc(NS(=O)(=O)c3ccccc3)ccc2O1,0,1,-33,-15,13[16.7 µM],-24
CC1CCC(NCCNC(=O)c2ccco2)CC1 (stereo unspecified),4,-1,5,44*,5,12
O=C(COc1ccccc1)Nc1cc(C(F)(F)F)ccc1N1CCCC1,-14,.,.,.,.,.
COc1ccc(NC(=O)C2C3C=CC4(O3)C2C(=O)N(CCN2CCCCC2C)C4C(=O)NC2CCCC(C)C2C)cc1 (stereo unspecified),-7,-3,17,92*,3,10
Cc1noc(C)c1S(=O)(=O)N(C)C[C@@H]1OCCCC[C@@H](C)Oc2ccc(NC(=O)CCCN(C)C)cc2C(=O)N([C@H](C)CO)C[C@H]1C,-4,0,1,8,-25[16.7 µM],9
COc1cc(OC)cc(-c2cc3nc(C)c(CCC(=O)NC(C)CCc4ccco4)c(C)n3n2)c1 (stereo unspecified),1,.,.,.,13,-5
CCCNc1nc2c(c(=O)[nH]c(=O)n2C)n1Cc1ccc(F)cc1,-9,1,5,17,-8,6
CO[C@H]1CN(C)C(=O)c2ccc(NS(=O)(=O)c3cn(C)cn3)cc2OC[C@@H](C)N(C)C[C@H]1C,1,-1,-5,15,-12[16.7 µM],25
CCSc1nc2cc(OC)c(OC)cc2c(=O)n1CC,6,.,.,69*,.,.
